# In the supplement of paper PMC4022240:
# ± gives the standard deviation.
# T1: HaloTag-ATRX ADD domain (163-292)
# T1 chain: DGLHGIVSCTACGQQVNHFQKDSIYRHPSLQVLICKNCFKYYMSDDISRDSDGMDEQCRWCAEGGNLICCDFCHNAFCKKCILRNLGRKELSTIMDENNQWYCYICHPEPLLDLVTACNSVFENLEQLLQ
# Assays:
# Test in all cases: peptide microarray binding signal (635 nm), min-max normalized on array (fraction of array maximum); higher = stronger binding
# Conditions in all cases: peptide region: H3 1-13
# [1] = biological target: T1, HaloTag-ATRX ADD domain (163-292)
# Experimental: (§1)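 Histone 13-mer peptides were synthesized as cellulose conjugates with a C-terminal 20-atom PEG linker and printed in triplicate on nitrocellulose. The sequence given is the unmodified backbone; PTMs (Kme1/2/3, Kac, Sph/Tph, Rme/Rme2a/Rme2s, Rcit) are listed in the label and the 'peptide modifications' condition. Slides were probed at 4 °C for 1 h with biotin-labelled (HQ)5-HaloTag reader fusions (ATRX-ADD, ING2-PHD) then streptavidin-Alexa647, or with rabbit histone antibodies then anti-rabbit Alexa647. The mean 635 nm signal of the triplicate spots was scaled 0-1 between the lowest and highest values on each array.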
# [2] = biological target: HaloTag-ING2 PHD (mouse Ing2 200-280)
# Experimental: as §1
# [3] = biological target: anti-H3K4me3 antibody ab8580
# Experimental: as §1
# [4] = biological target: anti-H3K9me3 antibody ab8898
# Experimental: as §1
# [5] = peptide modifications: H3R2me1 H3K9me1, binder concentration: 1:2,000 dilution
# [6] = peptide modifications: H3R2me1 H3K9me1, binder concentration: 1:10,000 dilution
# [7] = peptide modifications: H3R2me1 H3K9me2, binder concentration: 1:2,000 dilution
# [8] = peptide modifications: H3R2me1 H3K9me2, binder concentration: 1:10,000 dilution
# [9] = peptide modifications: H3R2me1 H3K9me3, binder concentration: 1:2,000 dilution
# [10] = peptide modifications: H3R2me1 H3K9me3, binder concentration: 1:10,000 dilution
# [11] = peptide modifications: H3R2me1 H3T3ph, binder concentration: 1:2,000 dilution
# [12] = peptide modifications: H3R2me1 H3T3ph, binder concentration: 1:10,000 dilution
# [13] = peptide modifications: H3R2me1 H3T6ph, binder concentration: 1:2,000 dilution
# [14] = peptide modifications: H3R2me1 H3T6ph, binder concentration: 1:10,000 dilution
# [15] = peptide modifications: H3R2me2a H3K4ac, binder concentration: 1:2,000 dilution
# [16] = peptide modifications: H3R2me2a H3K4ac, binder concentration: 1:10,000 dilution
# [17] = peptide modifications: H3R2me2a H3K4me1, binder concentration: 1:2,000 dilution
# [18] = peptide modifications: H3R2me2a H3K4me1, binder concentration: 1:10,000 dilution
# [19] = peptide modifications: H3R2me2a H3K4me2, binder concentration: 1:2,000 dilution
# [20] = peptide modifications: H3R2me2a H3K4me2, binder concentration: 1:10,000 dilution
# [21] = peptide modifications: H3R2me2a H3K4me3, binder concentration: 1:2,000 dilution
# [22] = peptide modifications: H3R2me2a H3K4me3, binder concentration: 1:10,000 dilution
# [23] = peptide modifications: H3R2me2a H3K9ac, binder concentration: 1:2,000 dilution
# [24] = peptide modifications: H3R2me2a H3K9ac, binder concentration: 1:10,000 dilution
binder,measurement,setting,value
ARTKQTARKSTGG [H3 1-13 A Rme T K Q T A R Kme1 S T G G],peptide microarray binding signal,"[1]; peptide modifications: H3R2me1 H3K9me1, binder concentration: 50 nM",0.0572 ± 0.0022
same,peptide microarray binding signal,"[1]; peptide modifications: H3R2me1 H3K9me1, binder concentration: 500 nM",0.108 ± 0.011
same,peptide microarray binding signal,"[2]; peptide modifications: H3R2me1 H3K9me1, binder concentration: 10 nM",0.0402 ± 0.0095
same,peptide microarray binding signal,"[2]; peptide modifications: H3R2me1 H3K9me1, binder concentration: 100 nM",0.0772 ± 0.0086
same,peptide microarray binding signal,[3]; [5],0.00991 ± 0.0016
same,peptide microarray binding signal,[3]; [6],0.008959 ± 8.7e-05
same,peptide microarray binding signal,[4]; [5],0.00462 ± 0.00079
same,peptide microarray binding signal,[4]; [6],0.0045 ± 0.00015
ARTKQTARKSTGG [H3 1-13 A Rme T K Q T A R Kme2 S T G G],peptide microarray binding signal,"[1]; peptide modifications: H3R2me1 H3K9me2, binder concentration: 50 nM",0.151 ± 0.01
same,peptide microarray binding signal,"[1]; peptide modifications: H3R2me1 H3K9me2, binder concentration: 500 nM",0.167 ± 0.011
same,peptide microarray binding signal,"[2]; peptide modifications: H3R2me1 H3K9me2, binder concentration: 10 nM",0.047 ± 0.0094
same,peptide microarray binding signal,"[2]; peptide modifications: H3R2me1 H3K9me2, binder concentration: 100 nM",0.0747 ± 0.029
same,peptide microarray binding signal,[3]; [7],0.00563 ± 0.00089
same,peptide microarray binding signal,[3]; [8],0.00873 ± 0.0023
same,peptide microarray binding signal,[4]; [7],0.022 ± 0.012
same,peptide microarray binding signal,[4]; [8],0.0186 ± 0.014
ARTKQTARKSTGG [H3 1-13 A Rme T K Q T A R Kme3 S T G G],peptide microarray binding signal,"[1]; peptide modifications: H3R2me1 H3K9me3, binder concentration: 50 nM",1 ± 0.14
same,peptide microarray binding signal,"[1]; peptide modifications: H3R2me1 H3K9me3, binder concentration: 500 nM",1 ± 0.23
same,peptide microarray binding signal,"[2]; peptide modifications: H3R2me1 H3K9me3, binder concentration: 10 nM",0.0582 ± 0.011
same,peptide microarray binding signal,"[2]; peptide modifications: H3R2me1 H3K9me3, binder concentration: 100 nM",0.106 ± 0.024
same,peptide microarray binding signal,[3]; [9],0.088 ± 0.024
same,peptide microarray binding signal,[3]; [10],0.0951 ± 0.017
same,peptide microarray binding signal,[4]; [9],0.544 ± 0.12
same,peptide microarray binding signal,[4]; [10],0.357 ± 0.091
ARTKQTARKSTGG [H3 1-13 A Rme Tph K Q T A R K S T G G],peptide microarray binding signal,"[1]; peptide modifications: H3R2me1 H3T3ph, binder concentration: 50 nM",0.00649 ± 0.00021
same,peptide microarray binding signal,"[1]; peptide modifications: H3R2me1 H3T3ph, binder concentration: 500 nM",0.0224 ± 0.0029
same,peptide microarray binding signal,"[2]; peptide modifications: H3R2me1 H3T3ph, binder concentration: 10 nM",0.00382 ± 7e-05
same,peptide microarray binding signal,"[2]; peptide modifications: H3R2me1 H3T3ph, binder concentration: 100 nM",0.0254 ± 0.0015
same,peptide microarray binding signal,[3]; [11],0.00321 ± 0.0015
same,peptide microarray binding signal,[3]; [12],0.00183 ± 0.00011
same,peptide microarray binding signal,[4]; [11],0.00154 ± 0.00026
same,peptide microarray binding signal,[4]; [12],0.000692 ± 1.5e-05
ARTKQTARKSTGG [H3 1-13 A Rme T K Q Tph A R K S T G G],peptide microarray binding signal,"[1]; peptide modifications: H3R2me1 H3T6ph, binder concentration: 50 nM",0.00589 ± 0.00086
same,peptide microarray binding signal,"[1]; peptide modifications: H3R2me1 H3T6ph, binder concentration: 500 nM",0.00971 ± 0.00097
same,peptide microarray binding signal,"[2]; peptide modifications: H3R2me1 H3T6ph, binder concentration: 10 nM",0.00269 ± 4e-05
same,peptide microarray binding signal,"[2]; peptide modifications: H3R2me1 H3T6ph, binder concentration: 100 nM",0.0186 ± 0.0023
same,peptide microarray binding signal,[3]; [13],0.000774 ± 4.3e-05
same,peptide microarray binding signal,[3]; [14],0.000799 ± 2.2e-05
same,peptide microarray binding signal,[4]; [13],0.0018 ± 6.1e-05
same,peptide microarray binding signal,[4]; [14],0.000634 ± 1.2e-05
ARTKQTARKSTGG [H3 1-13 A Rme2a T Kac Q T A R K S T G G],peptide microarray binding signal,"[1]; peptide modifications: H3R2me2a H3K4ac, binder concentration: 50 nM",0.0125 ± 0.00079
same,peptide microarray binding signal,"[1]; peptide modifications: H3R2me2a H3K4ac, binder concentration: 500 nM",0.0335 ± 0.0053
same,peptide microarray binding signal,"[2]; peptide modifications: H3R2me2a H3K4ac, binder concentration: 10 nM",0.0118 ± 0.0039
same,peptide microarray binding signal,"[2]; peptide modifications: H3R2me2a H3K4ac, binder concentration: 100 nM",0.0337 ± 0.0021
same,peptide microarray binding signal,[3]; [15],0.00455 ± 0.00093
same,peptide microarray binding signal,[3]; [16],0.00639 ± 0.00058
same,peptide microarray binding signal,[4]; [15],0.0124 ± 0.0014
same,peptide microarray binding signal,[4]; [16],0.0053 ± 0.00063
ARTKQTARKSTGG [H3 1-13 A Rme2a T Kme Q T A R K S T G G],peptide microarray binding signal,"[1]; peptide modifications: H3R2me2a H3K4me1, binder concentration: 50 nM",0.0111 ± 0.00026
same,peptide microarray binding signal,"[1]; peptide modifications: H3R2me2a H3K4me1, binder concentration: 500 nM",0.0211 ± 0.001
same,peptide microarray binding signal,"[2]; peptide modifications: H3R2me2a H3K4me1, binder concentration: 10 nM",0.00585 ± 0.00028
same,peptide microarray binding signal,"[2]; peptide modifications: H3R2me2a H3K4me1, binder concentration: 100 nM",0.0274 ± 0.013
same,peptide microarray binding signal,[3]; [17],0.0329 ± 0.01
same,peptide microarray binding signal,[3]; [18],0.0417 ± 0.011
same,peptide microarray binding signal,[4]; [17],0.00468 ± 0.00097
same,peptide microarray binding signal,[4]; [18],0.00352 ± 0.00019
ARTKQTARKSTGG [H3 1-13 A Rme2a T Kme2 Q T A R K S T G G],peptide microarray binding signal,"[1]; peptide modifications: H3R2me2a H3K4me2, binder concentration: 50 nM",0.00837 ± 0.00013
same,peptide microarray binding signal,"[1]; peptide modifications: H3R2me2a H3K4me2, binder concentration: 500 nM",0.0168 ± 0.00084
same,peptide microarray binding signal,"[2]; peptide modifications: H3R2me2a H3K4me2, binder concentration: 10 nM",0.0141 ± 0.00071
same,peptide microarray binding signal,"[2]; peptide modifications: H3R2me2a H3K4me2, binder concentration: 100 nM",0.0206 ± 0.0044
same,peptide microarray binding signal,[3]; [19],0.0754 ± 0.017
same,peptide microarray binding signal,[3]; [20],0.0898 ± 0.0086
same,peptide microarray binding signal,[4]; [19],0.00464 ± 0.0004
same,peptide microarray binding signal,[4]; [20],0.00386 ± 0.00011
ARTKQTARKSTGG [H3 1-13 A Rme2a T Kme3 Q T A R K S T G G],peptide microarray binding signal,"[1]; peptide modifications: H3R2me2a H3K4me3, binder concentration: 50 nM",0.00912 ± 0.00034
same,peptide microarray binding signal,"[1]; peptide modifications: H3R2me2a H3K4me3, binder concentration: 500 nM",0.0301 ± 0.00069
same,peptide microarray binding signal,"[2]; peptide modifications: H3R2me2a H3K4me3, binder concentration: 10 nM",0.0149 ± 0.0016
same,peptide microarray binding signal,"[2]; peptide modifications: H3R2me2a H3K4me3, binder concentration: 100 nM",0.013 ± 0.0056
same,peptide microarray binding signal,[3]; [21],0.989 ± 0.041
same,peptide microarray binding signal,[3]; [22],0.193 ± 0.0034
same,peptide microarray binding signal,[4]; [21],0.249 ± 0.031
same,peptide microarray binding signal,[4]; [22],0.0997 ± 0.026
ARTKQTARKSTGG [H3 1-13 A Rme2a T K Q T A R Kac S T G G],peptide microarray binding signal,"[1]; peptide modifications: H3R2me2a H3K9ac, binder concentration: 50 nM",0.132 ± 0.1
same,peptide microarray binding signal,"[1]; peptide modifications: H3R2me2a H3K9ac, binder concentration: 500 nM",0.0324 ± 0.01
same,peptide microarray binding signal,"[2]; peptide modifications: H3R2me2a H3K9ac, binder concentration: 10 nM",0.0189 ± 0.0011
same,peptide microarray binding signal,"[2]; peptide modifications: H3R2me2a H3K9ac, binder concentration: 100 nM",0.0301 ± 0.0026
same,peptide microarray binding signal,[3]; [23],0.00698 ± 0.00018
same,peptide microarray binding signal,[3]; [24],0.00799 ± 0.0008
same,peptide microarray binding signal,[4]; [23],0.00634 ± 0.0012
same,peptide microarray binding signal,[4]; [24],0.0094 ± 0.0049
